# Measured values published in PubChem BioAssay AID463173 (ICCB-Longwood Screening Facility, Harvard Medical School, 2010).
# About 4,300 (8.3%) of roughly 52,000 compounds were called active. Cut-off read from the data, not from the text of the source: active = survival mostly below about 52% (no sharp cut-off); inactive = mostly above about 56%. The sample as a whole holds a higher share of actives than the screen did.
# System: DeltatarO mutant
# Assay: growth inhibition of S. aureus wild type versus tarO mutant, primary screen, teichoic acid synthesis inhibitors, RN4220, OD600 (AID 463173)
# Conditions: OD600, 18 h, active compounds read low, screened at 18.75 µg/mL (by protocol)
row,Compound,survival
1,COc1ccc(CN(C(=O)Nc2cccc(Cl)c2)c2ccccn2)cc1OC,92% (inactive)
2,Cc1ccc2c(=O)cc(C(=O)Nc3nnc(C)s3)oc2c1,76% (inactive)
3,COc1cccc(C(=O)Nc2c(C(=O)c3ccc(F)cc3)oc3ccccc23)c1,66% (inactive)
4,Cc1ccc(OCC(=O)Nc2nc(-c3ccc(Br)cc3)ns2)cc1,72% (inactive)
5,C=C(C)CSc1nc2sc3c(c2c(=O)n1Cc1ccccc1)CC(C)(CC)OC3 (stereo not drawn),42% (active)
6,CCSc1nnc2n(-c3ccccc3)c(=O)c3c4c(sc3n12)CCCC4,95% (inactive)
7,COc1ccc(Cl)cc1NC(=O)CCS(=O)(=O)c1nc(-c2cccs2)cc(C(F)(F)F)n1,63% (inactive)
8,Cc1nc2c(-c3ccc(F)cc3)c(C)nn2c(C)c1CCC(=O)NCc1ccc(Cl)cc1,96% (inactive)
9,O=C(NC1CCCCC1)C(c1ccco1)N(Cc1ccccc1)C(=O)Cn1nnc2ccccc21 (stereo not drawn),69% (inactive)
10,COc1ccc(OCC(=O)OCc2cc(=O)n3nc(C4CC4)sc3n2)cc1,61% (inactive)
11,CC1(C(=O)NC2CCCCC2)Cc2ccccc2C(=O)N1Cc1ccc(Cl)cc1 (stereo not drawn),92% (inactive)
12,Cc1ccc2c(c1)-c1onc(C(=O)N3CCN(c4ccc(Cl)cc4)CC3)c1CO2,63% (inactive)
13,O=c1c2ccccc2n(Cc2cccc(F)c2)c(=O)n1Cc1ccccc1Cl,29% (active)
14,N#CC(C#N)=C(C#N)c1cc2c([nH]1)CCCC2,81% (inactive)
15,Clc1ccc(-c2noc3ncnc(NCCc4ccccc4)c23)cc1,78% (inactive)
16,O=C(Nc1cc2c(cc1C(=O)c1ccccc1)OCCO2)c1ccc(Br)cc1,82% (inactive)
17,COc1cccc(OCc2nc3ccccc3n2CCOc2ccccc2C)c1,38% (active)
18,COc1ccc(CCC(=O)NC2CC(=O)N(c3cccc(F)c3)C2)cc1 (stereo not drawn),113% (inactive)
19,CC(=O)Nc1ccc(OCc2cc(=O)n3ccccc3n2)cc1,76% (inactive)
20,CCn1c(=O)c2sccc2n2c(CCCC(=O)N3CCN(c4ccccc4OC)CC3)nnc12,91% (inactive)
21,O=C1CC(c2ccccc2)Sc2ccccc2N1Cc1ccc(F)cc1 (stereo not drawn),-2% (active)
22,O=C(NCCc1ccccc1)c1ccc2c(c1)N(Cc1ccc(F)cc1Cl)C(=O)CS2,55% (active)
23,CCOc1ccc(NC(=O)CC2C(=O)N(c3ccccc3)C(=O)N2CCc2ccc(OC)cc2)cc1 (stereo not drawn),59% (inactive)
24,Cc1nnc(SCC#N)n1C,92% (inactive)
25,Cc1c(Cl)ccc2sc(N3CCN(C(=O)CCS(=O)(=O)c4ccc(F)cc4)CC3)nc12,0% (active)

row,Compound,survival
1,CCCOc1ccc(Cn2c(=O)sc3ccccc32)cc1,-1% (active)
2,COCCNc1ccc(-c2nc(-c3ccncc3)no2)cc1[N+](=O)[O-],77% (inactive)
3,COc1cc(NS(=O)(=O)c2ccc3[nH]c4c(c3c2)CCCCCC4)cc(OC)c1,64% (inactive)
4,Cc1ccc2[nH]c(C)cc(=S)c2c1,45% (active)
5,COc1ccc(CCC(=O)NCc2nc3cccnc3n2Cc2ccc(F)cc2)cc1,119% (inactive)
6,Cc1ccc(C(=O)Nc2ccc(C(=O)OCc3cc(=O)n4ccsc4n3)cc2)cc1,72% (inactive)
7,Cc1ccc(NC(=O)CSc2nc(=O)n(Cc3cccnc3)c3c2CCC3)cc1F,67% (inactive)
8,N=c1n(CC(N)=O)c2ccccc2n1Cc1ccccc1Cl,99% (inactive)
9,COc1ccc(-c2nc3ccccc3s2)cc1NC(=O)c1ccccc1OC,77% (inactive)
10,COc1cccc(N2CCN(C(=O)c3ccc4nc(N5CCC(C)CC5)sc4c3)CC2)c1,62% (inactive)
11,Cc1ccc(Cl)cc1N1CCN(C(=O)C2CCN(Cc3nc(-c4cccc(Cl)c4)oc3C)CC2)CC1,-8% (active)
12,CCOC(=O)c1ccc(Nc2nc3nonc3nc2Nc2cccc(C)c2C)cc1,-1% (active)
13,CCN1CC=C2C(C1)C(c1ccc(Cl)s1)C(C#N)=C(N)C2(C#N)C#N (stereo not drawn),105% (inactive)
14,COc1c(C)cc(S(=O)(=O)NCCc2c(C)[nH]c3ccccc23)c(C)c1C,59% (active)
15,CCOc1ccc(N(CC)C(=O)c2cc3c(=O)oc4ccccc4c3s2)cc1,38% (active)
16,Cc1ccc(C)c(N2CCN(S(=O)(=O)c3ccc(F)c(C(=O)Nc4ccc(Cl)cc4Cl)c3)CC2)c1,96% (inactive)
17,CCOC(=O)c1cccc(NC(=O)Cc2ccc(NC(=O)N3CCCCc4ccccc43)cc2)c1,76% (inactive)
18,CCOc1ccc(NC(=O)CCS(=O)(=O)c2ccc3c(c2)n(C)c(=O)c(=O)n3C)cc1,87% (inactive)
19,CC(=O)C1=C(c2ccc(Cl)c(Cl)c2)N(C(C)=O)n2c(nnc2-c2ccccc2)S1,94% (inactive)
20,COc1cc(-c2noc(CCC(=O)Nc3cc(C)ccc3C)n2)cc(OC)c1OC,81% (inactive)
21,CCCOc1ccccc1C1Oc2nc(SC)nnc2-c2ccccc2N1C(C)=O (stereo not drawn),82% (inactive)
22,CCOC(=O)c1ccccc1NC(=O)n1ncc2cc(Cl)ccc21,85% (inactive)
23,COc1ccc(-c2cc(=O)oc3c4c(ccc23)OCN(Cc2ccccc2)C4)cc1,82% (inactive)
24,CCOCCCNC(=O)C(c1ccc(OC)cc1)N(Cc1ccc2c(c1)OCO2)C(=O)c1ccccc1O (stereo not drawn),62% (inactive)
25,CCOc1ccccc1CNS(=O)(=O)c1ccc(-c2coc(C)n2)cc1,94% (inactive)

row,Compound,survival
1,CCCCN1C(=O)c2[nH]nc(-c3ccccc3O)c2C1c1ccc(OCc2ccccc2)c(OC)c1 (stereo not drawn),35% (active)
2,CCOC(=O)c1c(Nc2cccc(O)c2)nnc(-c2ccccc2)c1-c1ccccc1,31% (active)
3,Cc1cc(N2CCN(C)CC2)nc2ccc(NC(=O)Nc3ccc(F)cc3F)cc12,73% (inactive)
4,CCCN1C(C(=O)c2ccccc2)=C(OC(=O)COc2ccc(C)cc2)c2ccccc2S1(=O)=O,19% (active)
5,Cc1nc(SCC(=O)Nc2ccccc2C)cc(-c2ccccc2)n1,53% (inactive)
6,Cc1ccc(/C=C/C(=O)Nc2ccccc2C(N)=O)o1,64% (inactive)
7,Cc1ccc(S(=O)(=O)NCC(c2ccc(N(C)C)cc2)N2CCCC2)cc1 (stereo not drawn),98% (inactive)
8,CCc1ccccc1-n1nnc(-c2nsc(NC(=O)c3ccc(C)c(C)c3)n2)c1C,130% (inactive)
9,Cc1cc(NC(=O)CSc2nc(-c3ccccc3C)nc3c2c(=O)n(C)c(=O)n3C)no1,67% (inactive)
10,O=C(NCc1ccc(Cl)cc1)c1cc(S(=O)(=O)N2CCCCC2)c[nH]1,103% (inactive)
11,Cc1ccc(Cl)cc1NC(=O)CN1C(=O)COc2ccc(S(=O)(=O)N3CCOCC3)cc21,101% (inactive)
12,Cc1cc(C)cc(NC(=O)c2cccc3c2C(=O)N(C2CCCCC2)C3)c1,33% (active)
13,CC(=O)Nc1ccc(S(=O)(=O)Nc2ccc(-c3cn4c(C)csc4n3)cc2)cc1,89% (inactive)
14,CCc1nc2ccc(C(=O)N3CCN(c4cccc(OC)c4)CC3)cc2nc1CC,83% (inactive)
15,CCc1ccc(-n2nc(CO)c(C(=O)NCc3cccs3)n2)cc1,60% (inactive)
16,CCOc1ccc(C(=O)O)o1,94% (inactive)
17,CC(C)COc1ccc(C(=O)NCC2OCCc3ccccc32)cc1 (stereo not drawn),51% (inactive)
18,CCC1=Nc2cc(C(=O)NCc3ccc(C)cc3)ccc2Sc2ccc(C)cc21,78% (inactive)
19,CN(Cc1ccccc1)c1nc2c(S(=O)(=O)c3ccccc3)nnn2c2ccsc12,70% (inactive)
20,COc1ccc(-c2noc(-c3ccc(NCCc4ccccc4)c([N+](=O)[O-])c3)n2)cc1OC,57% (inactive)
21,CCN(CC)CCNC(=O)CCn1c(=O)c2cccn2c2cccnc21,87% (inactive)
22,O=C(NCc1cccnc1)C(=O)NCC(c1cccnc1)N1CCN(c2ccc(F)cc2)CC1 (stereo not drawn),70% (inactive)
23,Cc1cccc(N2CCN(C(=O)Nc3cn(CC(C)C)c(=O)c4ccccc34)CC2)c1C,69% (inactive)
24,CCc1nc(-c2cc(S(=O)(=O)N3CCN(c4ccc(F)cc4)CC3)ccc2OC)no1,49% (inactive)
25,COc1cccc(NC(=O)Cn2c(=O)oc3cc(S(=O)(=O)N4CCCCC4)ccc32)c1,112% (inactive)

row,Compound,survival
1,Oc1ccc(Nc2nc(-c3ccc(Cl)cc3)nc3ccccc23)cc1,3% (active)
2,Cc1ccc(-c2nc(S(=O)(=O)c3ccc(C)cc3)c(SCC(=O)Nc3ccc(F)cc3)o2)cc1,58% (inactive)
3,CC(C)(C)C(=O)Nc1c(C(=O)N2CCN(c3ccc(F)cc3)CC2)oc2ccccc12,80% (inactive)
4,O=C(NC1(C(F)(F)F)NC(=O)N(CCc2ccccc2)C1=O)c1ccccc1F (stereo not drawn),76% (inactive)
5,O=C(NCCN1CCCC1)c1ccc(Cl)cc1,98% (inactive)
6,CC(C)C(NS(=O)(=O)c1ccc2c(c1)oc(=O)n2C)C(=O)NCCc1ccccc1 (stereo not drawn),89% (inactive)
7,Cc1oc(-c2ccccc2Cl)nc1CS(=O)(=O)CC(=O)NC(C)CCc1ccccc1 (stereo not drawn),76% (inactive)
8,Cc1ccc(CNC(=O)CSc2nc3ccccc3nc2Cc2ccc(C)cc2)cc1,71% (inactive)
9,Cc1nnc(SCc2cc(=O)c3ccccc3[nH]2)s1,125% (inactive)
10,CNC(=O)c1ccc(CN2CCc3ccccc3C2)cc1,100% (inactive)
11,Cc1ccc(C)c(NC(=O)CSc2ncc3c(n2)-c2ccc(Cl)cc2N(C)S3(=O)=O)c1,74% (inactive)
12,O=C(c1ccccc1Cl)N1CCCCC1CCN1CCCCC1 (stereo not drawn),100% (inactive)
13,Fc1ccccc1N1CCN(c2ncnc3c2nc2n3CCCC2)CC1,84% (inactive)
14,Cc1cccc(NC(=O)c2cc3c(=O)n4cccc(C)c4nc3s2)c1C,65% (inactive)
15,CC(=O)N1CCc2c(sc3nc(SCC(N)=O)n(-c4ccc(F)c(Cl)c4)c(=O)c23)C1,75% (inactive)
16,CN(C)c1ccc(C(CNC(=O)Cc2ccc(Cl)cc2)N2CCOCC2)cc1 (stereo not drawn),63% (inactive)
17,O=C1c2[nH]nc(-c3ccccc3O)c2C(c2cccc(Br)c2)N1Cc1ccncc1 (stereo not drawn),85% (inactive)
18,COc1ccc(CCCc2nnc(SCC(=O)Nc3ccc(OC)cc3)o2)cc1,65% (inactive)
19,Cc1nn(-c2nc(-c3ccc(F)cc3)cc(C(F)(F)F)n2)c(C)c1Cl,5% (active)
20,Cc1cc2c(cc1S(=O)(=O)N(CCN(C)C)Cc1ccccc1)OCC(=O)N2,102% (inactive)
21,COc1ccc(-c2nc3scc(CCNS(=O)(=O)c4ccc(C)cc4)n3n2)cc1,70% (inactive)
22,COC(=O)c1ccccc1NC(=O)c1ccc2nc(CCc3ccccc3)oc2c1,131% (inactive)
23,CSc1cccc(NC(=O)C2CCN(C(=O)c3cnn(-c4ccccc4)c3-n3cccc3)CC2)c1,68% (inactive)
